Publication PMC4336329 (PLoS ONE, 2015)
About 14,000 (4.5%) of roughly 310,000 compounds showed an effect of 50% or more. Effects have a minus sign here. What follows is part of a selection rich in strong results, with near analogues and random picks from the rest.

What follows are compounds tested against human ether-à-go-go-related gene (hERG) potassium channel (human, UniProt Q12809) (assay: primary screen, population patch clamp on CHO cells stably expressing hERG; higher = less effect of the substance).
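Also: peak tail current of the secondary pulse compared with the same well before compound.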

Chain of human ether-à-go-go-related gene (hERG) potassium channel (Q12809 whole entry, looked up): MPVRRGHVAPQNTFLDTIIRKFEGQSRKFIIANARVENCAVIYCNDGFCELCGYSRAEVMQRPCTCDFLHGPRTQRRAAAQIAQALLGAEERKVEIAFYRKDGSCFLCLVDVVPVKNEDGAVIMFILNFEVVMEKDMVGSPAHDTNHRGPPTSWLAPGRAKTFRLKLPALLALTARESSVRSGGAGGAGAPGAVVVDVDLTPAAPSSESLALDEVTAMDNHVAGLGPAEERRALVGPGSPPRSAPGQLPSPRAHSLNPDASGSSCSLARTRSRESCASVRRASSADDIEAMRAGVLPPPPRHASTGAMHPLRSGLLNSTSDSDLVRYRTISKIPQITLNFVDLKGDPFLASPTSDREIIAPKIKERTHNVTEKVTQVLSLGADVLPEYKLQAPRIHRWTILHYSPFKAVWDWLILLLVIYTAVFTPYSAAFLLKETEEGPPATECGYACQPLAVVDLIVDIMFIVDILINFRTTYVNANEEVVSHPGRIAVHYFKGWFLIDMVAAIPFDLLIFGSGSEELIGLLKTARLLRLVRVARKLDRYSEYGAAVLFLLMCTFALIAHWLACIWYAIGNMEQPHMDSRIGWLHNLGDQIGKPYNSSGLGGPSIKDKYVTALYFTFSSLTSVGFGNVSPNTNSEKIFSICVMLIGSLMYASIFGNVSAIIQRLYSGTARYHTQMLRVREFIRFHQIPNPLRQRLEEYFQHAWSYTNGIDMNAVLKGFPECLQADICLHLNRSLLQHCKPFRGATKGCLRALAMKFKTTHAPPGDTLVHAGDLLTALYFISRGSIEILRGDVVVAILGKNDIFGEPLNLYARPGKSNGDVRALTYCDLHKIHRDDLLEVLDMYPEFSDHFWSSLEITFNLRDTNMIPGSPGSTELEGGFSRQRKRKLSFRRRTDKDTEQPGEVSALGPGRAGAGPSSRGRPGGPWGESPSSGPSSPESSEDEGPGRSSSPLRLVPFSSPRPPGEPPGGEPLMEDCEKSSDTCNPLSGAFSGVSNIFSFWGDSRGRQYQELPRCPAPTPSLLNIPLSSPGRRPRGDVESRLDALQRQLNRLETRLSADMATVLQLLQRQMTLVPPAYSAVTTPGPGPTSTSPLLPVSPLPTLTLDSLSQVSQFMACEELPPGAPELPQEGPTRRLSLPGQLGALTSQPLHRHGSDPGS

SMILES	hERG current change (%, negative = inhibition) at 10uM
Cc1cc(NC(=O)c2cc(-c3ccc(Br)cc3)on2)no1	17.6%
O=C(Nc1cccc(F)c1)c1cc(S(=O)(=O)NCCC2=CCCCC2)ccc1F	17.4%
COc1ccccc1-n1c(SCC(=O)NCC2CCCO2)nc2c([nH]c3ccccc32)c1=O (stereo not drawn)	9.22%
CN1CCN(C(=O)/C(=C/c2cn(S(=O)(=O)N(C)C)c3ccccc23)NC(=O)c2ccccc2)CC1	0.665%
CCOC(=O)C1CCCN(c2nc3ccccc3nc2C(C#N)C(=O)OC(C)COC)C1 (stereo not drawn)	-55.2%
CN(Cc1ccccc1)C(=O)C1CCCN(Cc2cccc(Cl)c2)C1.O=C(O)C(=O)O (stereo not drawn)	-23.5%
COc1ccc(OC)c(C2=Nn3c(nnc3-c3cc(C)[nH]n3)SC2)c1	-19.7%
COc1cc(-c2cc(C(=O)Nc3ccc(S(=O)(=O)Nc4ncccn4)cc3)c3ccccc3n2)cc(OC)c1OC	-7.01%
O=C(COC(=O)c1cc(S(=O)(=O)N2CCCC2)ccc1O)Nc1ccc(S(=O)(=O)N2CCOCC2)cc1	23.6%
O=C(COC(=O)c1cc(S(=O)(=O)N2CCCC2)ccc1O)Nc1ccc(SC(F)F)cc1	-57.5%
N#Cc1ccccc1N1CCN(C(=O)c2ccc(NC(=O)c3ccc(Br)o3)cc2)CC1	-18.9%
O=C1COc2ccc(C(=O)COc3ccc([N+](=O)[O-])cc3)cc2N1	8.2%
COc1ccc(-c2nnc(OCc3nc4ccccc4n3C)c3ccccc23)cc1	-40.2%
CCC(=O)Nc1ccc(C(=O)c2ccccc2)cc1	-9.96%
O=C(CN1CCN(C(=O)COc2cccc(F)c2)CC1)Nc1ccc(Cl)c(C(F)(F)F)c1	-60.6%
Cc1nc(N2CCN(c3ccccn3)CC2)c2c(C)c(C(=O)Nc3ccc(F)cc3Cl)sc2n1	-41.6%
COc1ccccc1CNC(=O)c1ccc(OC(F)F)c(OC)c1	-32.1%
CCc1ccc(-c2csc(NC(=O)c3cccnc3)n2)cc1	-3.93%
CCO[C@@H]1OC(C(=O)Nc2ccccc2)=C[C@H](C)[C@H]1CCCO	1.08%
O=C(CN1CCOc2ccccc21)N1CCC(Cc2ccccc2)CC1	-26.3%
CC(C)COc1nc2ccccc2nc1N1CCN(C)CC1	-72.9%
C[C@@]12CCC3[C@@](CCC4[C@@]3(C)CCC[C@@]4(C)C(=O)N3CCCCC3)(CC1=O)C2 (stereo partly drawn)	7.27%
COCCCn1c(SCC(=O)NC2CCCCC2)nc2ccccc2c1=O	-16.9%
CCOC(=O)C(C)Sc1nnc(Cc2cc(=O)[nH]c(=O)[nH]2)n1-c1ccc(Cl)cc1 (stereo not drawn)	2.15%
Cc1ccc2[nH]cc(CCCN3C(=O)c4ccccc4C3=O)c2c1	-51.4%
Cn1c(/C(C#N)=C2/CCCCCN2)nc2ccccc21	-12.5%

SMILES	hERG current change (%, negative = inhibition) at 10uM
CCOc1ccc(S(=O)(=O)N2CCN(C(=O)c3cccnc3)CC2)cc1	-29.3%
Cc1c(NC(=O)c2ccc(Cl)nc2)cccc1-c1nc2cccnc2s1	-48.1%
CCn1c(C(=O)N2CCC(C(=O)NCc3cccs3)CC2)cc2sccc21	-63%
CCOC(=O)c1c(NC(=O)COc2ccccc2OCC)sc2c1CC(C)(C)NC2(C)C	13.3%
NC(=O)C1CCN(C(=O)c2ccc(F)c(S(=O)(=O)N3CCOCC3)c2)CC1	-0.931%
CCN(CC)S(=O)(=O)c1ccc(NC(=O)Cn2cnc3ccccc3c2=O)cc1	-32.8%
CCN(CC)CCN(C(=O)c1ccc([N+](=O)[O-])cc1)c1nc2c(OC)cccc2s1.Cl	-73.2%
CC(Sc1nnc(-c2cccs2)n1-c1ccccc1)C(=O)NCc1ccco1 (stereo not drawn)	-79.4%
CCCCNCCOCCOc1ccc(Cl)cc1Br.O=C(O)C(=O)O	-57.9%
FC(F)(F)c1cccc(N2CCN(c3nnnn3-c3ccccc3)CC2)c1	-25.3%
O=C(c1ccccc1)N1N=C(c2ccc(F)cc2)CC1(O)C(F)(F)F (stereo not drawn)	-5.31%
COc1ccc(S(=O)(=O)N2CCN(C3CCN(Cc4ccccc4)CC3)CC2)cc1	-59.4%
Cc1nnc(NC(=O)c2ccccc2Br)s1	-1.65%
COc1ccc(C2C(C#N)=C(N)OC3=C2C(=O)CC(C)(C)C3)cc1Cn1nc(C)c([N+](=O)[O-])c1C (stereo not drawn)	-50.6%
CN(C)C(CNC(=O)CCc1nc2cc(Cl)ccc2n(Cc2ccccc2)c1=O)c1ccccc1 (stereo not drawn)	-81.1%
O=C(c1cc(-c2ccncc2)nc2ccccc12)N1CCC2(CC1)OCCO2	-25.9%
CCOC(=O)N1CCN(C(=O)C2CCN(S(=O)(=O)c3ccc(Br)s3)CC2)CC1	-35.2%
COc1ccc(/C=N/n2cnc3c([nH]c4ccccc43)c2=O)cc1COc1ccccn1	-8.67%
CCOC(=O)CN(C(=O)CSc1nnc(Cc2ccccc2)n1-c1ccc(C)cc1)c1ccccc1	-59.2%
COc1ccc(-n2c3c(cc(C(=O)N4CCC(C)CC4)c2=O)C(=O)CC(C)(C)C3)cc1	-2.69%
Cc1cccc(C(=O)N2CCC(N3CCC(C(=O)N4CCOCC4)CC3)CC2)c1	-9.81%
CCN(C(=O)c1ccc(Cl)c([N+](=O)[O-])c1)c1ccccc1	-5.95%
CCNc1nc(NCC)nc(OCC(=O)O)n1	7.6%
CCCCCCCCN1[C@@H](CC(=O)O)c2cc(F)ccc2S1(=O)=O	7.81%
CSc1nc2nc3c(c(=O)n2[nH]1)CN(Cc1ccccc1)CC3	-20.5%
